The results in this text go back to PubChem BioAssay (NCI).

Holding throughout (assay): NCI-60 one-dose screen, 48 h (100 = growth as untreated, 0 = no growth, -100 = all killed)
One experiment concerns SK-MEL-2 melanoma. Conditions: 10 µM.
The next experiment relates to EKVX NSCLC. The conditions noted are these: 10 µM.
Another experiment has as its system SN12C renal. Conditions: 10 µM.
A further experiment deals with TK-10 renal. Conditions: 10 µM unless noted.
The test system of a further experiment is ACHN renal. Conditions: 10 µM.
Another experiment has as its system CAKI-1 renal. The conditions noted are these: 10 µM.
For another experiment, the system named is CCRF-CEM leukemia. Conditions: 10 µM.
The subject of another experiment is SR leukemia. Conditions: 10 µM.
The next experiment concerns RPMI-8226 leukemia. Conditions: 10 µM.
The test system of another experiment is OVCAR-5 ovarian. Conditions: 10 µM.
Another experiment deals with OVCAR-4 ovarian. Conditions: 10 µM.
The subject of the next experiment is SK-OV-3 ovarian. Conditions: 10 µM.
The test system of another experiment is IGROV1 ovarian. The conditions noted are these: 10 µM.
The test system of the next experiment is OVCAR-3 ovarian. The conditions noted are these: 10 µM.
The subject of another experiment is HS 578T breast. Conditions: 10 µM.
For the next experiment, the system named is NCI/ADR-RES ovarian. The conditions noted are these: 10 µM.
In the next experiment the test system is A498 renal. Conditions: 10 µM.
A further experiment relates to MOLT-4 leukemia. The conditions noted are these: 10 µM.
Another experiment relates to OVCAR-8 ovarian. The conditions noted are these: 10 µM.
The next experiment has as its system UO-31 renal. The conditions noted are these: 10 µM.

The panel holds about 83,000 compounds, 20% with a hit somewhere; the sample as a whole holds those more often.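 Assay: single dose, 48 h. Readout: percent growth (0 = no net growth; negative = cell death). Active: <10.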 A number with no mark means an inactive call. Activity calls are given as the source filed them.

Take `CC(C)OC(=O)c1cc(NC(=S)OC(C)C)ccc1Cl`: the growth in the experiment with SK-MEL-2 melanoma was 96.4%; in the experiment on EKVX NSCLC it was 85.8%; in the experiment with SN12C renal, 93%; in the experiment on TK-10 renal, 86.1%; in the experiment on ACHN renal, 98.7%; in the experiment on CAKI-1 renal, 53.6%. The growth is 88.8% in the experiment with CCRF-CEM leukemia; 70.2% in the experiment with SR leukemia; 83.3% in the experiment on RPMI-8226 leukemia; 67.2% in the experiment on OVCAR-5 ovarian; 99.1% in the experiment on OVCAR-4 ovarian; 95.1% with SK-OV-3 ovarian. Also, the growth in the experiment with IGROV1 ovarian is 89.9%; in the experiment with OVCAR-3 ovarian it was 93.9%; in the experiment with HS 578T breast, -29% (active); in the experiment with NCI/ADR-RES ovarian, 25.8%.
As for `CC(=O)CC(=O)N(C)C`, the growth is 106% in the experiment on SK-MEL-2 melanoma; 93.5% in the experiment on EKVX NSCLC; 97% in the experiment on SN12C renal; 98.4% in the experiment with TK-10 renal; 103% in the experiment on ACHN renal; 88.3% in the experiment on CAKI-1 renal. For the same compound, the growth is 102% in the experiment on A498 renal; 73.7% in the experiment with CCRF-CEM leukemia; 120% in the experiment on MOLT-4 leukemia; 97.9% in the experiment with RPMI-8226 leukemia; 101% with OVCAR-8 ovarian; 104% in the experiment on OVCAR-5 ovarian. Moreover, the growth was 101% in the experiment with OVCAR-4 ovarian; 108% with SK-OV-3 ovarian; 109% in the experiment on IGROV1 ovarian; 112% in the experiment on OVCAR-3 ovarian; 98.3% in the experiment on HS 578T breast; 100% in the experiment on NCI/ADR-RES ovarian.
As for `COc1cc(OC)c2ccc(=O)oc2c1`, the growth with SK-MEL-2 melanoma is 104%; with EKVX NSCLC, 95.2%; with SN12C renal, 97%; in the experiment with TK-10 renal, 101%; with ACHN renal it was 104%; in the experiment with CAKI-1 renal, 113%. Besides, the growth with CCRF-CEM leukemia is 106%; in the experiment with MOLT-4 leukemia it was 115%; with SR leukemia, 125%; with RPMI-8226 leukemia, 116%; in the experiment on OVCAR-8 ovarian, 103%; in the experiment with OVCAR-5 ovarian, 90.3%. In addition, the growth in the experiment with OVCAR-4 ovarian was 107%; in the experiment with SK-OV-3 ovarian, 112%; in the experiment with IGROV1 ovarian, 130%; in the experiment with OVCAR-3 ovarian it was 110%; with HS 578T breast, 97.1%; in the experiment on NCI/ADR-RES ovarian, 105%.
As for `Cc1cc(N)ccc1-c1ccc(N)cc1C`, the growth in the experiment with SK-MEL-2 melanoma is 86.3%; in the experiment on EKVX NSCLC, 106%; in the experiment with SN12C renal it was 98.5%; with TK-10 renal, 111%; in the experiment on ACHN renal it was 99.1%; in the experiment with CAKI-1 renal it was 94.8%. Also, the growth in the experiment on CCRF-CEM leukemia is 105%; with SR leukemia it was 95.2%; in the experiment on RPMI-8226 leukemia it was 108%; in the experiment with OVCAR-8 ovarian it was 90.7%; in the experiment on OVCAR-5 ovarian, 98.4%; with SK-OV-3 ovarian it was 96.4%. Moreover, the growth in the experiment with IGROV1 ovarian is 104%; with OVCAR-3 ovarian, 99.8%; in the experiment with HS 578T breast it was 90.4%; with NCI/ADR-RES ovarian, 92.5%.
For `C=CCCCCCCCCCOC(C)=O`, the growth in the experiment on SK-MEL-2 melanoma was 98.5%; in the experiment with SN12C renal, 98.8%; in the experiment with UO-31 renal, 92.4%; in the experiment on TK-10 renal it was 91.5%; with ACHN renal it was 110%; with CAKI-1 renal it was 104%. The growth with A498 renal was 111%; in the experiment on CCRF-CEM leukemia, 101%; with MOLT-4 leukemia, 103%; in the experiment on SR leukemia, 91.4%; in the experiment on RPMI-8226 leukemia, 101%; with OVCAR-5 ovarian it was 103%. For the same compound, the growth is 103% in the experiment on OVCAR-4 ovarian; 104% with SK-OV-3 ovarian; 103% in the experiment on OVCAR-3 ovarian; 99.7% in the experiment with HS 578T breast; 107% in the experiment with NCI/ADR-RES ovarian.
For the compound `CCCCCCCCCCCCCC(=O)Oc1ccc[nH]c1=O`, the growth was 115% in the experiment with SK-MEL-2 melanoma; 83.4% in the experiment with EKVX NSCLC; 98.1% in the experiment with SN12C renal; 84.2% in the experiment with TK-10 renal; 94.5% in the experiment on A498 renal; 75.5% in the experiment with CCRF-CEM leukemia. Besides, the growth in the experiment with MOLT-4 leukemia is 98.6%; with RPMI-8226 leukemia, 95.7%; in the experiment with OVCAR-8 ovarian, 94.9%; with OVCAR-5 ovarian, 97.1%; in the experiment with OVCAR-4 ovarian it was 102%; in the experiment on SK-OV-3 ovarian, 88.8%. Moreover, the growth is 97.8% with IGROV1 ovarian, 103% in the experiment on OVCAR-3 ovarian, 98.1% in the experiment with HS 578T breast and 99.8% with NCI/ADR-RES ovarian.
In the case of `Cc1ccc(C(O)C2CC2)cc1` (configuration not stated), the growth in the experiment on SK-MEL-2 melanoma was 104%; in the experiment with SN12C renal, 102%; in the experiment with UO-31 renal, 88.5%; in the experiment with TK-10 renal, 116%; in the experiment on ACHN renal, 104%; with CAKI-1 renal it was 91.9%. In addition, the growth in the experiment with A498 renal is 87.5%; in the experiment on CCRF-CEM leukemia, 91.7%; in the experiment with MOLT-4 leukemia, 100%; in the experiment with SR leukemia, 91.7%; with RPMI-8226 leukemia, 99.3%; with OVCAR-8 ovarian, 94.1%. In addition, the growth in the experiment on OVCAR-5 ovarian is 94%; in the experiment with OVCAR-4 ovarian, 105%; with SK-OV-3 ovarian it was 106%; in the experiment with IGROV1 ovarian, 96.8%; in the experiment with OVCAR-3 ovarian, 106%; in the experiment with HS 578T breast, 104%. Further, the growth in the experiment on NCI/ADR-RES ovarian was 107%.
In the case of `C#CC(C(C)C)N(CCO)CCCC` (configuration not stated), the growth is 111% in the experiment with SK-MEL-2 melanoma; 102% in the experiment on SN12C renal; 96.8% in the experiment on UO-31 renal; 107% in the experiment with TK-10 renal; 100% in the experiment with ACHN renal; 102% in the experiment with CAKI-1 renal. The growth was 88.8% in the experiment with A498 renal; 95.6% in the experiment on CCRF-CEM leukemia; 107% with MOLT-4 leukemia; 101% with SR leukemia; 101% with RPMI-8226 leukemia; 105% in the experiment with OVCAR-8 ovarian. Further, the growth in the experiment with OVCAR-5 ovarian is 92.4%; in the experiment with OVCAR-4 ovarian, 101%; in the experiment with SK-OV-3 ovarian it was 106%; with IGROV1 ovarian it was 115%; with OVCAR-3 ovarian, 111%; with HS 578T breast, 102%. Further, the growth in the experiment on NCI/ADR-RES ovarian is 110%.
As for `CC(C)=NNC(N)=S`, the growth with SK-MEL-2 melanoma was 112%; in the experiment on SN12C renal, 74.4%; in the experiment with UO-31 renal, 79.3%; in the experiment with TK-10 renal it was 113%; in the experiment on ACHN renal, 88.3%; in the experiment on CAKI-1 renal, 83.3%. The growth was 97.8% in the experiment with A498 renal; 44.2% in the experiment with CCRF-CEM leukemia; 60.4% in the experiment with MOLT-4 leukemia; 86.7% with SR leukemia; 67.8% with RPMI-8226 leukemia; 72.4% in the experiment on OVCAR-8 ovarian. The growth with OVCAR-5 ovarian was 89%; in the experiment with OVCAR-4 ovarian it was 59.4%; with SK-OV-3 ovarian, 115%; in the experiment with OVCAR-3 ovarian it was 37.2%; in the experiment with HS 578T breast it was 84.3%; in the experiment on NCI/ADR-RES ovarian, 47.3%.
